ChEMBL document CHEMBL1961873, “Compounds: GSK PKIS; Assays: Nanosyn kinase panel” (2012)

Legend:
[1] = molecular target: Dual specificity protein kinase CLK3 (Homo sapiens) (UniProt P49761); conditions: at 1 µM;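 also: each value is the mean inhibition of CLK3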
[2] = molecular target: Dual specificity tyrosine-phosphorylation-regulated kinase 1A (Homo sapiens) (UniProt Q13627); conditions: at 0.1 µM
[3] = molecular target: Dual specificity tyrosine-phosphorylation-regulated kinase 1A (Homo sapiens) (UniProt Q13627); conditions: at 1 µM
[4] = molecular target: Dual specificity tyrosine-phosphorylation-regulated kinase 1B (Homo sapiens) (UniProt Q9Y463); conditions: at 0.1 µM
[5] = molecular target: Dual specificity tyrosine-phosphorylation-regulated kinase 1B (Homo sapiens) (UniProt Q9Y463); conditions: at 1 µM
[6] = molecular target: T1, Dual specificity tyrosine-phosphorylation-regulated kinase 2 (Homo sapiens) (UniProt Q92630); conditions: at 0.1 µM
T1 sequence (whole entry): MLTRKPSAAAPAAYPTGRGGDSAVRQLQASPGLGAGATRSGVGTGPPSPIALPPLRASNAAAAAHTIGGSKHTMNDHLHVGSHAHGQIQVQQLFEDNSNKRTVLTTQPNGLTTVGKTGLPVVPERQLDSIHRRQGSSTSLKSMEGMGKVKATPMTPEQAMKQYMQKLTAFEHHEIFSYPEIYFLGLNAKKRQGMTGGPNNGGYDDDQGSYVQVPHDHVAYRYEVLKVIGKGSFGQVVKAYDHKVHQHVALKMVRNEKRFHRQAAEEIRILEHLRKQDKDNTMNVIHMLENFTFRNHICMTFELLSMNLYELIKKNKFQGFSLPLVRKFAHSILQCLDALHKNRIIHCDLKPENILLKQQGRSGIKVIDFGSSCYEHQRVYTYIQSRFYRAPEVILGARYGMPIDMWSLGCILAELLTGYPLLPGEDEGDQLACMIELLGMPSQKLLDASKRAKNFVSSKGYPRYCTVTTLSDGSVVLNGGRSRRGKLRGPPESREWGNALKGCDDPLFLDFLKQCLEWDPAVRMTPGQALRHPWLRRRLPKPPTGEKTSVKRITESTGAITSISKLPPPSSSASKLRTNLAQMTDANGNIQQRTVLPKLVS

[7] = molecular target: T1, Dual specificity tyrosine-phosphorylation-regulated kinase 2 (Homo sapiens); conditions: at 1 µM
[8] = molecular target: Glycogen synthase kinase-3 alpha (Homo sapiens) (UniProt P49840); conditions: at 0.1 µM
[9] = molecular target: Glycogen synthase kinase-3 alpha (Homo sapiens) (UniProt P49840); conditions: at 1 µM
[10] = molecular target: Glycogen synthase kinase-3 beta (Homo sapiens) (UniProt P49841); conditions: at 0.1 µM;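 also: values are mean percent inhibition of GSK3B activity, from the GSK Published Kinase Inhibitor Set (PKIS) screening dataset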
Chain of Glycogen synthase kinase-3 beta (Homo sapiens) (P49841 whole entry, looked up): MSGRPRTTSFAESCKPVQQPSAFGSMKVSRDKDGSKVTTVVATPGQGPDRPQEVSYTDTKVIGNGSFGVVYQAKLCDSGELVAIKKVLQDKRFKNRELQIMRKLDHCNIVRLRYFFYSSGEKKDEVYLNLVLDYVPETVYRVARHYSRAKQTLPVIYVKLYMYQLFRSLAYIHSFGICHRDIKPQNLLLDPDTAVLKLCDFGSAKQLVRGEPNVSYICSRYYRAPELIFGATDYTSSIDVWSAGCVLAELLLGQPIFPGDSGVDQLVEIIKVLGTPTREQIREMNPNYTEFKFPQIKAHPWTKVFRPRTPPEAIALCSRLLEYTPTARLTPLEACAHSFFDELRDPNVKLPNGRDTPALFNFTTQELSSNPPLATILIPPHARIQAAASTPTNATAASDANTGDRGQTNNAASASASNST

Chain of Glycogen synthase kinase-3 alpha (Homo sapiens) (P49840 2-483 limits assumed): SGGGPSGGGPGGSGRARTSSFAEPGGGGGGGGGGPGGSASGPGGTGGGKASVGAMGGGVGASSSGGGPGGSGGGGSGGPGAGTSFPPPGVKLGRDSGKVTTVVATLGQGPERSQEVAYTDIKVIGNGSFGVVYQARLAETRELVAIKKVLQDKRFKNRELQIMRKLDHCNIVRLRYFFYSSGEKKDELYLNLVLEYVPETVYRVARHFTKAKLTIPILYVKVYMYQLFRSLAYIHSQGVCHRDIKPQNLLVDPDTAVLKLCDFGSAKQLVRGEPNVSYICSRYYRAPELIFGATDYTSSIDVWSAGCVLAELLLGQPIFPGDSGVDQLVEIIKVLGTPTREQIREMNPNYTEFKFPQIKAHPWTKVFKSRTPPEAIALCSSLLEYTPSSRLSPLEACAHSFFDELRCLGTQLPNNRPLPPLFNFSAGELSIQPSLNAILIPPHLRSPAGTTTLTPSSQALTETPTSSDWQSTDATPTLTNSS
Chain of Dual specificity tyrosine-phosphorylation-regulated kinase 1B (Homo sapiens) (Q9Y463 whole entry, looked up): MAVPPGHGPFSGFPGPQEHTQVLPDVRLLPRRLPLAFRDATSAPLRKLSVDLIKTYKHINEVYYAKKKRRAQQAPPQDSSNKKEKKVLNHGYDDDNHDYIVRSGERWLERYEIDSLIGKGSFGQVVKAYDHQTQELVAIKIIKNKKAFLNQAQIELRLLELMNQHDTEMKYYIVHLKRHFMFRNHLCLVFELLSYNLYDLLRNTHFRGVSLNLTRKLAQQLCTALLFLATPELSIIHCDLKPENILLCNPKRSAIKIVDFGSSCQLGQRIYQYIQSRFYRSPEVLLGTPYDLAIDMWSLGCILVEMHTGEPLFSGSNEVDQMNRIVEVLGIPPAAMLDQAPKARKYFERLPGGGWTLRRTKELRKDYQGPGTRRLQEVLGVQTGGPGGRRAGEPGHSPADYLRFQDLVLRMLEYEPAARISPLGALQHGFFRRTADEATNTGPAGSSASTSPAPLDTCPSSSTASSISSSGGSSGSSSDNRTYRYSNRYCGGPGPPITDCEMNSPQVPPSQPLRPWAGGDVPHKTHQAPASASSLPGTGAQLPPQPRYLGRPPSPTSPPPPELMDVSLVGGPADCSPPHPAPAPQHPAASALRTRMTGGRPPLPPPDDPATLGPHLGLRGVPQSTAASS
Chain of Dual specificity protein kinase CLK3 (Homo sapiens) (P49761 whole entry, looked up): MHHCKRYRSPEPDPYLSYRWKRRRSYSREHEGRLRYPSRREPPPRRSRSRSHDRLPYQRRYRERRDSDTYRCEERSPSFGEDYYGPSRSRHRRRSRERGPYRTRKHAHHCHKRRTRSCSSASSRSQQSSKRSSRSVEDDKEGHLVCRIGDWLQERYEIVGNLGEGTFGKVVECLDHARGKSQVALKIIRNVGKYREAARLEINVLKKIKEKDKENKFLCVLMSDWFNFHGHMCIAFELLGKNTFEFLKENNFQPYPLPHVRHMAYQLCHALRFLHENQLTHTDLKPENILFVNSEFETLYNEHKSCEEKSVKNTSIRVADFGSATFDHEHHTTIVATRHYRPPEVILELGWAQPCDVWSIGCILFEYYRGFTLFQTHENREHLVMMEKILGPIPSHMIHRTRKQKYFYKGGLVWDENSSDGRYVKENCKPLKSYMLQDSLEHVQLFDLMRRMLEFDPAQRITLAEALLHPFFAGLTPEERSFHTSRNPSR

SMILES	inhibition [1] [%]	inhibition [2] [%]	inhibition [3] [%]	inhibition [4] [%]	inhibition [5] [%]	inhibition [6] [%]	inhibition [7] [%]	inhibition [8] [%]	inhibition [9] [%]	inhibition [10] [%]
N#Cc1ccc(Oc2nccc(-c3c(-c4ccc(F)cc4)ncn3C3CCNCC3)n2)cc1	-0.16	2.5	3.49	-2.39	-1.58	2.92	2.24	1.66	2.69	0.3
O=C1Nc2ccc(I)cc2C1=Cc1cc(Br)c(O)c(Br)c1	-0.23	1.95	4.99	-0.26	3.56	4.72	8.06	0.99	5.19	0.29
c1ccc(-c2n[nH]cc2-c2ccnc(-c3ccc(OCCN4CCOCC4)cc3)c2)nc1	0.55	4.43	5.39	7.33	6.5	-0.9	-1.36	5.19	4.57	4.18
C/C(Nc1ccc(S(N)(=O)=O)cc1)=C1/C(=O)Nc2ccccc21	1.28	3.02	11.5	2.13	12.7	-1.67	3.79	1.25	7.04	1.17
Clc1ccc(CNc2nccc(-c3cnn4ncccc34)n2)cc1	6.69	16	58	28.6	74.2	0.77	7.51	2.42	9.8	2.82
C[C@@H](Oc1cc(-n2cnc3ccc(OCC4CCN(C)CC4)cc32)sc1C(N)=O)c1ccccc1Cl	2.9	2.94	3.56	1.54	2.55	4.66	9.72	4.39	10.2	2.71
Cc1ccc(C(=O)NC2CCC2)cc1-c1ccc(C(=O)NCC2CC2)cc1	1.28	2.74	5.39	1.78	2.49	2.22	3.3	1.01	4.22	0.28
O=C(NCC1CC1)c1ccc(-c2cccc(C(=O)NC3CC3)c2)cc1	2.44	0.99	2.88	0.66	1.93	2.27	3.38	1.5	3.17	1.32
NC(=O)Cc1ccccc1Oc1nccc(-c2c(-c3ccc(F)cc3)ncn2C2CCNCC2)n1	1.79	4.01	5.44	2.79	3.43	2.28	3.74	1.87	3.05	-0.25
COc1cc(Nc2ncc3c(C)nc(-c4cccc(C(F)(F)F)c4)n3n2)cc(OC)c1OC	2.91	4.11	29.8	0.38	11.2	2.73	3.63	2.88	13.8	4.09
c1ccc(Oc2ccc(Nc3ncc(-c4ccccc4)o3)cc2)cc1	1.59	2.14	5.29	1.51	2.84	0.4	0.21	2	5.53	1.83
Nc1nccc(-c2c(-c3ccc(F)cc3)ncn2C2CCC(O)CC2)n1 (stereo not given)	3.28	2.86	5.97	3.71	5.6	-1.97	-2.78	0.95	5.67	1.63
Cc1ccc(NC(=O)c2ccoc2)cc1-c1ccc(C(=O)NCC2CC2)cc1	0.49	2.62	3.4	-0.58	2.65	1.99	0.34	11	0.83	6.09
COc1cc2ncn(-c3cc(OCc4cccs4)c(C(N)=O)s3)c2cc1OC	0.59	-2.96	-0.93	-3.74	-1.79	0.17	4.35	0.28	6.22	0.55
C#Cc1cccc(Nc2ncnc3ccc(OCCCCNCCS(C)(=O)=O)cc23)c1	-1.87	0.92	4.86	-2.75	-1.25	2.91	7.08	-0.41	1.81	-0.71
COc1cc(Nc2ncc3c(C)nc(-c4cccc(Oc5ccccc5)c4)n3n2)cc(OC)c1OC	2.37	0.25	5.84	0.92	2.74	2.11	1.95	0.37	0.14	-0.59
Fc1ccc(-c2ncn(C3CCNCC3)c2-c2ccnc(Oc3ccc(F)c(F)c3)n2)cc1	-3.79	-2.02	-0.16	-4.48	-2.53	1.98	2.31	0.07	2.94	-0.48

SMILES	inhibition [1] [%]	inhibition [2] [%]	inhibition [3] [%]	inhibition [4] [%]	inhibition [5] [%]	inhibition [6] [%]	inhibition [7] [%]	inhibition [8] [%]	inhibition [9] [%]	inhibition [10] [%]
NS(=O)(=O)c1ccc(N/N=C2\C(=O)Nc3ccc(C(=O)NCCCn4ccnc4)cc32)cc1	8.02	7.66	15.9	4.25	15.6	4.62	16.2	40.6	76	39.7
COc1cccc(-n2cnc3c(N/N=C/c4ccncc4)ncnc32)c1	-2.92	-3.39	2.17	-3.26	-0.65	0.79	2.96	3.64	34.7	3.02
Fc1ccc(-c2ncn(C3CCNCC3)c2-c2ccnc(Oc3ccc(Oc4ccccc4)cc3)n2)cc1	1.21	2.96	3.95	-0.87	0.42	4.61	7.67	2.97	2.77	2.21
NS(=O)(=O)c1ccc(N/N=C2\C(=O)Nc3ccc(-c4cnco4)cc32)cc1	1.68	29.3	81.2	4.08	38.5	9.21	52	31.6	67.4	26.4
CN1CCN(CCCNc2nc3ccc(Oc4ccc(NC(=O)Nc5cc(C(F)(F)F)ccc5F)cc4)cc3[nH]2)CC1	-3.62	-4.06	-2.54	-2.52	-2.58	0.8	-0.19	-2.85	0.59	-2.95
O=C(Nc1ccc(Oc2ccc3[nH]c(NC(=O)c4ccccc4)nc3c2)cc1)Nc1cc(C(F)(F)F)ccc1F	3.71	1.94	4.75	0.86	3.47	2.36	3.65	3.49	8.16	3.19
CCc1ccc(Oc2nccc(-c3c(-c4ccc(F)cc4)ncn3C3CCNCC3)n2)cc1	0.51	0.92	1.59	-0.38	1.04	4.87	4.71	3.69	7.13	2.44
Fc1ccc(-c2ncn(C3CCNCC3)c2-c2ccnc(Oc3ccc4c(c3)OCO4)n2)cc1	-2.27	3.17	4.78	-1.37	0.33	3.24	3.38	2.07	5.18	2.71
CCc1nccc2c1nc(-c1nonc1N)n2CC	2.23	2.9	7.05	2.47	6.3	-0.4	3.18	0.44	7.97	2.74
CS(=O)(=O)CCNCc1ccc(-c2ccc3ncnc(Nc4ccc(OCc5ccccc5)c(Br)c4)c3c2)o1	-3.65	-3.54	-2.54	-5.79	-4.49	2.81	1.15	-0.62	-0.89	-1.65
CN(C)CCCNc1nccc(-c2c(-c3ccc(F)cc3)nn3cc(C(F)(F)F)ccc23)n1	-2.17	-2.63	1.55	-2.7	-0.43	1.01	2.09	2.87	7.76	3.14
COc1cccc(/C=N/Nc2ncnc3c2cnn3-c2cccc(OC)c2)c1	1.67	3.1	7.79	-0.79	2.23	2.19	6.04	14.8	58.1	10.3
Fc1ccc(-c2ncn(CCCN3CCOCC3)c2-c2ccncc2)cc1	0.51	-0.26	0.01	-0.42	-0.19	-0.03	0.55	-0.11	4.21	-0.54
CN(C)CCOc1ccc(-c2cc(-c3ccc4c(c3)CCC4=NO)c(-c3ccncc3)o2)cc1	1.91	-1.28	0.21	-1.57	-1.47	-1.36	-2.61	-0.52	-0.36	-0.79
COc1cc(C)c(N(C)C(=O)CN(C)C)cc1Nc1nc(Nc2cccc(F)c2C(N)=O)c2cc[nH]c2n1	-1.03	2.09	15.2	-1.79	13.1	2.31	1.64	-2.99	-1.13	-3.79
COc1ccc2cc(-c3c(-c4ccncc4)nc(-c4ccc([S+](C)[O-])cc4C)n3C)ccc2c1 (stereo not given)	2.67	2	7.26	2.45	6.41	-0.45	0	7.28	15.4	5.99
CN(c1ccc(NC(=O)Nc2c(Cl)cccc2Cl)cc1)c1ccnc(Nc2cccc(CS(C)(=O)=O)c2)n1	1.23	-0.53	0.63	-0.2	1.52	2.28	1.29	4.09	10	4.11
